Screening data as filed in PubChem.
Giardia kill = Giardia lamblia killing. Giardia lamblia trophozoite viability. activity change, % at 7.66 µM, hits read low. actives 0.15% (n = 340,000). AID 540267; in the data active = activity change below about -80%; inconclusive = between about -30% and that limit;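 also: parasites exposed to compound for two days anaerobically before the ATP read; % is scaled to controls: 0 for no effect and ±100 for the full control effect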
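Trophozoite viability was measured as ATP-dependent luminescence, read 15-30 min after reagent addition. Before that, parasites at 100 cells/well were exposed to compounds for 48 h, anaerobically, at 37 deg C.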
TRPV1 agonist = activates the human vanilloid receptor TRPV1 | actives 0.19% (n = 320,000) | TRPV1-expressing cells, Fluo-8 calcium influx, agonist mode | Q8NER1 | activation, % at 8.33 µM; in the data active = activation above about 80%; inconclusive = between about 30% and that limit; also: 0% is about no effect
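TRPV1-expressing cells were cultured overnight at 35.5C and loaded with Fluo-8 calcium dye for 40 to 90 min at room temperature. After a 10 s baseline, compound was added and calcium influx was read kinetically for 3 min (ex 480/em 520 nm).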
TRPV1 PAM = potentiators of human vanilloid receptor 1 (TRPV1) | Q8NER1 | TRPV1-expressing cells, Fluo-8 calcium influx, capsaicin EC20 potentiation | potentiation, % at 8.33 µM | actives 0.02% (n = 320,000) | AID 540277; in the data active = potentiation above about 80%; inconclusive = between about 30% and that limit; also: 0% is about no effect
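Fluo-8 calcium influx in TRPV1-expressing cells, kinetic read (ex 480/em 520 nm). Compound added and read 3 min for agonist activity, followed by capsaicin at EC20 final and 2 min further read for enhancement.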
ELG1 repair inh = ELG1-dependent DNA repair inhibition | HEK293T ELG1-luciferase reporter, luminescence, 16 h; DNA damage induced by 5-fluorouridine | AID 504467 | Potency, µM (doses to about 46.1 µM), for the others: top-dose activity change, negative = inhibition, usual class: inhibitors | actives 2.3% (n = 330,000); also: potency is read from the fitted curve at half-maximal effect; % is scaled to controls: 0 for no effect and ±100 for the full control effect; nearly all actives have a fitted effect of over 55% in size
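DMSO vehicle served as the neutral condition. Each well held 2,000 cells given 5-fluorouridine plus compound; after 16 hr at 37 °C/5% CO2, ONE-Glo was added and luciferase measured 30 min later.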
FUS suppressor = FUS proteinopathy suppression in yeast; S. cerevisiae FUS-expressing, growth rescue, OD600, 24 h; Potency, µM (top dose mostly 76.6 µM), actives largely listed as activators; actives 0.24% (n = 390,000); AID 1347120;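 also: potency is read from the fitted curve at half-maximal effect; plate controls were DMSO vehicle for no effect and reference control for full effect; nearly all actives have a fitted effect of over 55% in size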
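Toxicity suppression screen in FUS-yeast. Cells induced with 2% galactose, starting OD 0.005, treated 24hr at 30C with compounds at multiple final concentrations; growth by OD600.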
ELG1 FLuc counter = luciferase inhibition in cell-free luciferin readout for ELG1 hits; shares compounds with ELG1 repair inh; actives 3% (n = 350); AID 624247; Potency, µM (doses to about 46.1 µM), without a hit: at the highest dose activity change, negative = inhibition, hits mostly inhibitors; cell-free firefly luciferase luminescence counter-screen, ViewLux; also: potency is read from the fitted curve at half-maximal effect; % is scaled to controls: 0 for no effect and ±100 for the full control effect
ELG1 Luc conf = inhibits ELG1-dependent DNA repair in HEK293T cells, confirmed | shares compounds with ELG1 repair inh | HEK293T ELG1-luciferase levels, luminescence; cells co-treated with 5-fluorouridine | Potency, µM (top dose mostly 46.1 µM), inactives show at the top dose activity change, negative = inhibition, usual class: inhibitors | actives 68% (n = 670) | AID 624248; also: potency is read from the fitted curve at half-maximal effect; % is scaled to controls: 0 for no effect and ±100 for the full control effect; nearly all actives have a fitted effect of over 55% in size
Target sequence (Q96QE3 whole entry, looked up): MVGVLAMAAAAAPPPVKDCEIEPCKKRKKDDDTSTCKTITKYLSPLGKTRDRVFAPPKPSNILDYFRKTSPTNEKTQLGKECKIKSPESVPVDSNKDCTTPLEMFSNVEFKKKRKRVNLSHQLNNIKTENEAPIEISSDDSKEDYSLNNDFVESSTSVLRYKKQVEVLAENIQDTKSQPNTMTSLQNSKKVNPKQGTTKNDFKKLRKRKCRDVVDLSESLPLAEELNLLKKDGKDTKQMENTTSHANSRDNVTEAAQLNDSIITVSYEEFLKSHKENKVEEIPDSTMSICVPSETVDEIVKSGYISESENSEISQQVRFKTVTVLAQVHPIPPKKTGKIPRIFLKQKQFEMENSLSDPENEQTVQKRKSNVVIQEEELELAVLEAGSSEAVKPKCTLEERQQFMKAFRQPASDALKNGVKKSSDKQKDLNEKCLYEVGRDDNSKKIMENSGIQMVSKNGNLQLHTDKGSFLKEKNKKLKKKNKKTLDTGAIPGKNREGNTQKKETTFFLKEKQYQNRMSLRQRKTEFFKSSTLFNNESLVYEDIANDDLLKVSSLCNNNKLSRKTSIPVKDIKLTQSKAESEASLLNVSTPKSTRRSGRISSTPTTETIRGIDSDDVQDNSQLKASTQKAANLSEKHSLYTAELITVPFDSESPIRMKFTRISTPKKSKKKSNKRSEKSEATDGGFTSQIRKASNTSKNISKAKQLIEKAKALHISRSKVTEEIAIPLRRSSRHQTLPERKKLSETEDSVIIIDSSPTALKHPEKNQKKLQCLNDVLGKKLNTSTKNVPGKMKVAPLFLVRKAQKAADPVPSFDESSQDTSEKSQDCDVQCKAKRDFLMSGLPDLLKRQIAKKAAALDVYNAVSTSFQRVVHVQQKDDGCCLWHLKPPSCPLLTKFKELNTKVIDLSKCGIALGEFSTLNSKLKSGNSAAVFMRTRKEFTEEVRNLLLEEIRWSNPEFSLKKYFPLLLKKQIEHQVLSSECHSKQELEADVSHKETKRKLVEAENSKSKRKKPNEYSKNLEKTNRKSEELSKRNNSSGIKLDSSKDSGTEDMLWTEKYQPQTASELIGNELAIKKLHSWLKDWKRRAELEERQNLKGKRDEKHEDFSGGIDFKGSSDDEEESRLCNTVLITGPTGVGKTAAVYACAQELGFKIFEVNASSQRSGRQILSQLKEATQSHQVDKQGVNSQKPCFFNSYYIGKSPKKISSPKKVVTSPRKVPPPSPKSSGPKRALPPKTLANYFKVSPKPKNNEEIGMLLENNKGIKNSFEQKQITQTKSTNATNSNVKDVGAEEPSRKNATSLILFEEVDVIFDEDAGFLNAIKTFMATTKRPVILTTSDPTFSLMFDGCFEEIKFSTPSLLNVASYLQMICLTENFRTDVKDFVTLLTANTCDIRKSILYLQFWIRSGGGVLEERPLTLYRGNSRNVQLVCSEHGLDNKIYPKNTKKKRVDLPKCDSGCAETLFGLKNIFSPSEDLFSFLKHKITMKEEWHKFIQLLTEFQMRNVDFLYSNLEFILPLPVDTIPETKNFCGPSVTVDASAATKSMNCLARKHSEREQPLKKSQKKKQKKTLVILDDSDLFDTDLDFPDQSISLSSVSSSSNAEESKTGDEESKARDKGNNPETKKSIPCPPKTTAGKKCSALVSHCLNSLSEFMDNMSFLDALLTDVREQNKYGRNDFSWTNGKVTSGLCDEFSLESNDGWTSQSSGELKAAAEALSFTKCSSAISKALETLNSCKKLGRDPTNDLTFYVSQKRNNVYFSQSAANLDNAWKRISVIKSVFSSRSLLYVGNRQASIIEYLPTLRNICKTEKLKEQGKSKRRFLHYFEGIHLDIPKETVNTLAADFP
ELG1-Luc MMS = MMS-stimulated human ELG1 repair inhibition, confirmed; Potency, µM (doses to about 46.1 µM), for inactives: at the top dose activity change, negative = inhibition, actives largely listed as inhibitors; AID 624249; actives 53% (n = 670); HEK293T luciferase-tagged ELG1 level, MMS stimulated; shares compounds with ELG1 repair inh; also: potency is read from the fitted curve at half-maximal effect; % is scaled to controls: 0 for no effect and ±100 for the full control effect; nearly all actives have a fitted effect of over 60% in size
ELG1 5FU viab = confirmation of ELG1 repair inhibitors: viability with 5FU. shares compounds with ELG1 repair inh. cell viability with 5-FU, ELG1-dependent repair. Potency, µM (highest dose often 46.1 µM), for inactives: top-dose activity change, negative = viability loss, most hits filed as cytotoxic. 670 tested, under 10 active. AID 624250;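 also: ELG1-luc HEK293T cells cotreated with 5-fluorouridine at 10 µM final; potency is read from the fitted curve at half-maximal effect; viability measured 16 h after compound addition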
ELG1 MMS cell = confirmation of ELG1 repair inhibitors: viability with MMS. shares compounds with ELG1 repair inh. Cell viability with MMS, ELG1-dependent DNA repair. Potency, µM (highest dose often 46.1 µM), for the others: top-dose activity change, negative = viability loss, hits mostly cytotoxic. actives 33% (n = 670);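 also: ELG1-luc HEK293T cells co-treated with 10 µM MMS; potency is read from the fitted curve at half-maximal effect; viability read 16 h after compound addition; % is scaled to controls: 0 for no effect and ±100 for the full control effect; nearly all actives have a fitted effect of over 60% in size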
Cell viab unstim = counter-screen for ELG1 repair inhibitors: unstimulated cell viability; shares compounds with ELG1 repair inh; cell viability counter-screen, unstimulated, luminescence; Potency, µM (top dose mostly 45.9 µM), for inactives: top-dose activity change, negative = loss of viability, hits mostly cytotoxic; actives 8% (n = 900);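 also: potency is read from the fitted curve at half-maximal effect; compound exposure lasted 16 hours before reading; % is scaled to controls: 0 for no effect and ±100 for the full control effect; nearly all actives have a fitted effect of over 55% in size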
FLuc biochem = counter-screen for ELG1 repair inhibitors: firefly luciferase inhibition; shares compounds with ELG1 repair inh; actives 10% (n = 350); purified firefly luciferase, luminescence counter-screen; Potency, µM (highest dose often 57.5 µM), for inactives: top-dose activity, negative = inhibition, actives largely listed as inhibitors; AID 624253; also: potency is read from the fitted curve at half-maximal effect; % is scaled to controls: 0 for no effect and ±100 for the full control effect
* hit, by the source's call; i = inactive; ? = inconclusive; nt = no result shown. Only some compounds are listed: those with a hit (about 2.3% of all), similar ones and a draw of the others. Unless noted, calls follow the shape of the dose curve; as a rule, active = well fitted curve in the direction sought with a large enough effect; inconclusive = small, poorly fitted or top-dose-only effect, or another doubt; inactive = no such curve, though single readings can be large; an effect the other way counts as inactive or inconclusive.

SMILES | Giardia kill | TRPV1 agonist | TRPV1 PAM | ELG1 repair inh | FUS suppressor | ELG1 FLuc counter | ELG1 Luc conf | ELG1-Luc MMS | ELG1 5FU viab | ELG1 MMS cell | Cell viab unstim | FLuc biochem
CCOC(=O)Cn1c(=O)n(C2CCCCC2)c2nc(-c3ccc(C(C)C)cc3)nc(C(N)=O)c21 | nt | nt | nt | nt | i | nt | nt | nt | nt | nt | nt | nt
CCOc1ccc(C2C(=O)N(C3CCCCCC3)CC(=O)N2CCc2ccccc2)cc1OC (stereo not drawn) | nt | nt | nt | nt | i | nt | nt | nt | nt | nt | nt | nt
COc1ccc(NC(=O)c2cc(-c3cc(OC)c(OC)c(OC)c3)nc3ccccc23)cc1OC | 10.5 | -2.2 | ? | 1.83µM* | ? | nt | 1.12µM* | 19.9µM* | ? | ? | -13.5% | nt
Cc1ccc(S(=O)(=O)NCc2ccc(C(=O)N3CCN(c4ccc([N+](=O)[O-])cc4)CC3)cc2)cc1 | -7.1 | 1.1 | -7.2 | 2.31µM* | i | nt | 7.91µM* | 1.58µM* | -8.5% | 1.77µM* | ? | nt
CC(C)Cn1c(N)c(C(=O)COC(=O)CC23CC4CC(CC(C4)C2)C3)c(=O)n(C)c1=O | -3.8 | 2.8 | -2.8 | 3.66µM* | ? | nt | 1.99µM* | 1.12µM* | -23.6% | 0.996µM* | 15.8µM* | nt
Cc1ccc(-n2nc(C(=O)N3CCCCC3)c(=O)n(C)c2=O)cc1 | nt | nt | nt | nt | i | nt | nt | nt | nt | nt | nt | nt
Cc1cccc(Oc2sc(C(=O)c3ccccc3)c(N)c2C#N)c1C | 6.5 | 9.7 | -4.4 | ? | nt | nt | nt | nt | nt | nt | nt | nt
COc1ccc(-n2nc(C(=O)NCC(=O)Nc3cc(OC)c(OC)c(OC)c3)c3ccccc3c2=O)cc1 | -12.0 | 0.1 | 10.6 | 3.26µM* | i | 69.7% | 3.15µM* | 12.6µM* | 15.0% | -18.4% | ? | 4.6%
COc1cccc2oc(-c3ccccc3)cc(=O)c12 | nt | nt | nt | nt | nt | nt | nt | nt | nt | nt | ? | nt
CC(C)(C)OC(=O)N1CCC(c2c(C(=O)N3CCN(c4ccccn4)CC3)cnn2-c2cccc(F)c2)CC1 | nt | nt | nt | nt | i | nt | nt | nt | nt | nt | nt | nt
N#Cc1ccc(S(=O)(=O)N2CCN(c3nc(-c4ccccc4)nc4ccccc34)CC2)cc1 | -17.1 | nt | nt | nt | nt | nt | nt | nt | nt | nt | nt | nt
O=C(Nc1ccc(F)cc1)N(Cc1cccs1)Cc1cc2cc3c(cc2[nH]c1=O)OCO3 | 35.2 | -1.4 | -5.1 | 18.4µM* | nt | ? | 8.89µM* | 28.1µM* | -5.6% | ? | ? | -15.1%
O=c1[nH]c2ccccc2c(O)c1-[n+]1ccccc1 | -26.4 | 1.4 | 6.0 | 10.7% | i | nt | nt | nt | nt | nt | nt | nt
CC(=O)c1ccc(NC(=O)Cn2ncc3c(C)n(Cc4ccc(F)cc4)c(C)c3c2=O)cc1 | nt | nt | nt | nt | i | nt | nt | nt | nt | nt | nt | nt
COc1ccc(-c2oc(=O)c3cc(OC)c(OC)cc3c2/C=C/c2cccc([N+](=O)[O-])c2)cc1 | 2.4 | 1.3 | 1.5 | 1.64µM* | i | nt | ? | 21.8% | 0.5% | ? | -10.6% | nt
CCOc1ccc(C(C(=O)NCC2CCCO2)N(Cc2cccs2)C(=O)c2snc(C(N)=O)c2N)cc1 (stereo not drawn) | -10.7 | 3.0 | 4.4 | 4.61µM* | i | nt | 7.91µM* | 7.91µM* | -11.8% | ? | ? | nt
O=C1NC[C@H](CCCCN2C[C@H](Cc3ccc(O)cc3)N(CCc3ccccc3)C(=O)C2=O)N(CC2CCCCC2)C1=O | nt | nt | nt | nt | i | nt | nt | nt | nt | nt | nt | nt
CCc1nc2ccc(C(=O)NC3CCN(Cc4ccccc4)CC3)cn2c1N(C)Cc1cc2ccccc2s1 | nt | nt | nt | nt | i | nt | nt | nt | nt | nt | nt | nt
CCN1CCN(c2ccc(Nc3ccnc4ccccc34)cc2)CC1 | 7.5 | 1.2 | 1.4 | 4.61µM* | i | nt | ? | 17.7µM* | -8.1% | ? | -13.2% | nt
CC(C)(C)OC(=O)C[C@@H]1C/C=C\C[C@@H](CC(=O)N(CCO)Cc2ccccc2)C(=O)NC[C@H](c2ccccc2)OC1=O | -12.4 | nt | nt | 1.46µM* | i | nt | 12.5µM* | 7.91µM* | 11.0% | ? | ? | nt
CCN(CC)C(=O)c1ccc2c3c(cccc13)C(=O)N(CCc1ccc(OC)c(OC)c1)C2=O | -4.2 | 0.6 | 6.7 | 4.61µM* | nt | nt | 11.2µM* | 9.96µM* | ? | 22.3µM* | 25µM* | nt
O=C(c1cc2ccccc2[nH]1)c1cc2cc(O)ccc2[nH]1 | nt | nt | nt | nt | nt | nt | nt | nt | nt | nt | -0.7% | nt
Cc1nn(-c2ccccc2)c(N2CCCC2)c1/C=N/NC(=O)c1cc(-c2ccccc2)nc2ccccc12 | 3.3 | -6.2 | -2.3 | 3.66µM* | ? | nt | 7.91µM* | ? | -5.6% | -7.6% | ? | nt
